MITF TRPM1 HTS: activators of MITF-driven TRPM1 promoter reporter, primary screen, cell-based, SK-MEL-5, luciferase, single point; SK-MEL-5 TRPM1-promoter luciferase, 24 h; % of positive control, neutral wells = 0; activation, % at 12.5 µM; 300,000 tested, 0.75% active; AID 588334, 2011;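 active = mean activation of at least 80% with every replicate also reaching 80%; inconclusive = mean reaches 80% but some replicate falls short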;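 note: 0% = neutral control wells and 100% = parthenolide positive control wells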
esBAF inh: Bmi1 luciferase reporter increase in mESCs, primary screen, esBAF inhibitor project, mouse ES cells, Bmi1 luciferase knock-in, single point; 24 h; 100% = twice the neutral-well signal; reporter increase, % at 12.5 µM; 350,000 tested, 2% active; AID 602393, 2012; in the data active = activation above about 40%; inconclusive = no clear call, values can overlap the other calls;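 note: 0% = median of the plate's neutral control wells and 100% = double that signal; a rise in the Bmi1 reporter signal indicates esBAF inhibition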
HSF1 activator: HSF-1 activators, primary screen, NIH3T3-HGL cells, MG132 stress, luminescence, single point. NIH3T3-HGL HSF-1 luciferase reporter, 8 h; 100% = twice DMSO control signal. activation, % at 9 µM. 300,000 tested, 1.7% active. AID 504408, 2011;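 active = mean replicate activation of at least 50% with a set share of replicates each reaching 50%; inconclusive = only one of those two conditions met; inactive = mean below 50% and too few replicates reaching it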;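 note: 0% = median of the neutral control wells and 100% = twice that signal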
Wnt bcat act: Wnt/beta-catenin pathway activators, primary screen, cell-based, plate reader, single point. 300,000 tested, 1.2% active. activation, % at 9.35 µM. AID 743398, 2014. Wnt/beta-catenin reporter cell assay, activator; in the data active = activation above about 30%, passing the limit was not always enough; inconclusive = no clear call, values can overlap the other calls;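 note: 0% = neutral control wells and 100% = positive control wells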
HSF1 inhib: HSF1 inhibitors in luciferase reporter cells, primary screen, cell-based, NIH3T3, luminescence | activity change, negative = inhibition, % at 7.5 µM (by protocol) | 300,000 tested, 0.77% active | NIH3T3-HGL HSE-luciferase, MG132-induced, luminescence 8 h; active compounds read low;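 active = more than half of replicate wells show activity change below -50%, luminescence cut by over half; inconclusive = some wells, but at most half, below -50%; inactive = no replicate well below -50%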;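 note: luciferase reports HSF-1 transcriptional activity via heat shock element; 0% = median of DMSO wells and -100% = zero luminescence signal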
* = called active by the depositor; ? = inconclusive; . = no result given. Hits are enriched below; roughly 3.8% of the tested compounds scored in any of these assays.

SMILES	MITF TRPM1 HTS	esBAF inh	HSF1 activator	Wnt bcat act	HSF1 inhib
CCCCOc1ccc(-c2ncc(Cl)cn2)cc1	105*	86*	17	-2	26
COC(=O)C1C(=O)c2c([nH]c(C(=O)OCCOC(C)C)c2C)CC1C (stereo unspecified)	.	.	13	.	6
O=C(O)Cc1sc(N/N=C\c2ccccc2)nc1-c1ccccc1	5	.	60*	-7	43
C=CCn1c(O)c(C2=c3ccccc3=NC2=O)c2ccccc21	.	3	257*	-15	188
CCOc1ccc(/C=N/NC(=O)C(C)N(c2ccc(OC)cc2)S(C)(=O)=O)cc1 (stereo unspecified)	6	-3	64*	.	25
CC(C)NC(=O)Nc1cccc2c1O[C@H](CN(C)C(=O)NC1CCCCC1)[C@@H](C)CN([C@@H](C)CO)C2=O	.	4	.	.	.
COc1ccccc1C(=O)Nc1nnc(SCC(=O)NC2CCCC2)s1	91*	-5	37	.	16
CCN1[C@@H]2c3ccc(-c4ccccc4)c(=O)n3C[C@H]1[C@H](CO)[C@H]2C(=O)NCCCN1CCOCC1	.	-6	.	.	.
CC(C)NC(=O)N(C)C[C@H]1Oc2ccc(NC(=O)Nc3ccccc3)cc2CC(=O)N([C@H](C)CO)C[C@@H]1C	.	5	.	.	.
Cc1ccc(/C=C(\C#N)C(=O)NC(C)C)o1	9	-5	-16	-1	-6
CCCCOc1ccc(-c2ncc([N+](=O)[O-])cn2)cc1	.	83*	18	40*	6
N/C(=N\OC(=O)c1ccc(Cl)c(Cl)c1)c1cccnc1	28	52*	37	.	20
COc1ccc(N2C(=O)[C@@H]3Cc4ccccc4CN3C2=O)cc1	11	1	-11	-1	0
O=[N+]([O-])c1ccc(/C=N/n2cnc3ccccc32)s1	-86	.	63*	.	37
CNC(=O)C[C@@H]1CC[C@@H]2[C@H](COc3ccc(NC(=O)Nc4ccccc4OC)cc3C(=O)N2C)O1	.	-5	.	.	.
C[C@H]1CN([C@@H](C)CO)C(=O)Cc2cc(NS(C)(=O)=O)ccc2O[C@@H]1CN(C)S(C)(=O)=O	.	-4	.	.	.
CO[C@@H]1CN(C)C(=O)c2cc(NS(=O)(=O)c3ccc(C)cc3)ccc2OC[C@@H](C)N(Cc2nccs2)C[C@H]1C	.	0	.	.	.
Cc1nnc(NC(=O)C2COc3ccccc3O2)s1 (stereo unspecified)	.	46*	21	.	4
CCOC(=O)c1cc2nc(-c3ccco3)cc(C(F)(F)F)n2n1	-4	1	-92	-2	-89*
O=c1c2ccccc2oc2ccc(NCCCN3CCOCC3)cc12	137*	-6	14	26	18
CCN1CCN(CCCNc2ncnc3nc[nH]c23)CC1	-16	-4	-89	-1	-87*
c1ccc2c(c1)NC1(CCCCCC1)n1c-2nc2ccccc21	.	46*	34	.	14
CO[C@H]1CN(C)C(=O)c2cc(NC(=O)c3cccc(F)c3)ccc2OC[C@@H](C)N(C(C)=O)C[C@H]1C	.	-4	.	.	.
Cc1ccc(CNC(=O)c2cn(C3CCCCC3)c(=O)c3c2c2ccccc2n3C)o1	6	.	79*	-1	55
O=C(Nc1ccc(F)cc1F)c1ccc2c(=O)n3c(nc2c1)CCC3	46	-8	.	24	.
SMILES	MITF TRPM1 HTS	esBAF inh	HSF1 activator	Wnt bcat act	HSF1 inhib
COc1ccc(COc2cccc(C=O)c2)cc1	7	22	-7	20	8
Clc1ccccc1CSc1cc2c(nn1)-c1ccccc1CC2	58	88*	43	.	18
Cc1cccc(N2CCN(C(=O)CNC(=O)C3CCCCC3)CC2)c1C	22	?	.	3	.
COc1ccc(Nc2nc(N)c([N+](=O)[O-])c(N3CCCC3)n2)cc1	-17	4	25	0	-2
CN1C(=O)c2cc(NC(=O)C3CC3)ccc2OC[C@@H]2O[C@H](CC(=O)NCCN3CCCC3)CC[C@@H]21	.	-2	.	.	.
CCN1CCSc2ccc(C(=O)NCc3cccc(F)c3)cc21	-4	-5	18	0	11
O=C(COc1ccccc1)NC(=S)Nc1cccc2cc(O)ccc12	-3	.	85*	0	66
CCOc1ccccc1N1Cc2cc(C)c(C)cc2C1	.	46*	-2	4	-5
COc1cccc(N2CCN(c3cnc4ccccc4n3)CC2)c1	50	.	.	8	.
C=CCn1c(C)cc(C(=O)CSc2nc3ccccc3c(=O)[nH]2)c1C	16	12	.	44*	.
CNc1nc(C)c(C(=O)OCc2ccccc2)s1	.	75*	24	14	17
O=C(Nc1ccn(Cc2ccc(Cl)cc2)n1)c1ccccc1	?	56*	45	35*	33
CCC(CC)c1nnc(NC(=O)C2COc3ccccc3O2)s1 (stereo unspecified)	71	11	-2	.	-6
CN(C)/C=C1/N=C(c2ccccc2)OC1=O	.	15	13	0	1
Clc1cc(Br)ccc1OCCOCCOc1cccc2cccnc12	.	-6	18	-1	0
O=C(COc1cccnc1[N+](=O)[O-])Nc1ncc(Cl)cc1Cl	2	15	.	-4	.
C[C@H](O)C#Cc1ccc2c(c1)O[C@H](CN(C)C(=O)c1ccccc1)[C@@H](C)CN([C@@H](C)CO)S2(=O)=O	.	1	.	.	.
CCC(=O)N1[C@H](CO)[C@H]2c3ccccc3N(C(=O)c3ccc4c(c3)OCO4)C[C@H]21	.	1	.	.	.
O=C(C1=C[C@H](c2ccc(C(F)(F)F)cc2)C[C@H](OCCCCO)O1)N1CCN(Cc2ccc3c(c2)OCO3)CC1	8	-3	-78	-5	-70*
Cc1noc(C)c1NC(=O)N(C)C[C@@H]1Oc2ccc(NC(=O)Nc3ccc(F)cc3)cc2CC(=O)N([C@H](C)CO)C[C@@H]1C	.	0	.	.	.
Nc1nc(Nc2ccccc2)nc(N2CCCC2)c1[N+](=O)[O-]	34	50*	41	21	32
CC(NC(=O)c1ccc2c(c1)OCO2)c1ccccc1 (stereo unspecified)	16	-1	-79	-1	-71*
COC(=O)Cn1cnc2c1c(=O)n(C)c(=O)n2C	2	-9	-10	.	2
O=C(N/N=C/c1ccccn1)c1cc(-c2ccc(Br)cc2)nc2ccccc12	-66	.	169*	5	174
COc1cccc(-c2cc(C(=O)Nc3cccnc3Cl)no2)c1	59	5	39	16	26
CCOc1ccc2nc(NC(=O)c3cnccn3)sc2c1	56	49*	99*	8	47
Cc1ccc(-c2nc3ccc([N+](=O)[O-])cc3[nH]2)cc1	13	.	61*	19	50

Screening data (PubChem BioAssay)
